# Measured values taken from paper PMC10163288.
# Not all results are given here. How many sequences the whole screen found active is unknown. Values without a mark were called inactive.
# B1: il2ra_site1_1z92_normal_mot_HHH_b1_04329_000000069_0001_1_19_H_._HHH_b2_03912_0001_0000100007_0000001_0_af2pred_0001_af2pred_1 (protein)
# chain: SSSSIELIRFADEVVLRLAEEYKLSDEDAQYLAEVAIELIRRGYSEEEIEEILQEEAEKLSSSSS
# B2: il2ra_site2_2erj_sap_19_mot_HHH_b2_00505_000000221_0001_1_17_H_._HHH_b1_08169_0001_0000200013_0000001_1_0001 (protein)
# chain: SSSSSEWLHRSYKLANELMHLLARGDEEEFERLVEEIEKFAEERDNKVLKEIVESLHRLFNSSSS
# B3: il2ra_site1_2b5i_normal_mot_HHH_b2_04910_000000118_0001_1_19_H_._HHH_b1_07294_af2_0001_0000100005_0000001_0_af2pred_dldesign_0_af2pred (protein)
# chain: SSSSSSKEALELFLKANEAYQAGNYEEAKKLLEEALEKAKAAGMTALVKMIESALESLSSSSSSS
# B4: il2ra_site1_3nfp_sap_20_mot_HHH_b2_00213_000000088_0001_1_18_H_._HEEHE_0331_af2_0001_0000400039_0000001_0_0001_af2pred_dldesign_0_af2pred (protein)
# chain: SSSSSLRKELERLLKKAYETGKKNDKEKLKKLLEEALKLAKENKAKLSVKFLERALKQLKSSSSS
# B5: il2ra_site1_1z92_normal_mot_HHH_b1_04604_af2_000000029_0001_42_56_H_._HHH_b2_07020_af2_0001_0000300012_0000001_0 (protein)
# chain: SSSSSSDVIELALRLARALRRGDEEEVQELLEELKRYAEERDNRAAREIAERIEKHLGSSSSSSS
# B6: il2ra_site1_1z92_sap_15_mot_e1ae4cb039f7b6770b9307eb87230ce5_0001_000000230_0001_37_51_H_._22eb9e4dad251339c268dc73c902281b_0001_0001_0000100004_0000001_0_0001_ … (protein)
# chain: SSSSSSERDARIVVELAVRAAGLSEEQQEELERLAKELLEEGYSFEEIARILDKLALELGSSSSS
# B7: il2ra_site2_2erj_sap_13_mot_HHH_b2_06689_af2_000000039_0001_18_34_H_._HHH_b1_05500_af2_0001_0000100002_0000001_0_0001 (protein)
# chain: SSSSSEELHRLYELAVELLRAVAEGDEELVREILEEVEELAERADSENVKELIENLHRLFNSSSS
# B8: il2ra_site1_2b5i_normal_mot_HHH_b1_02271_000000068_0001_1_16_H_._HHH_b2_05772_0001_0000400026_0000001_0_af2pred_dldesign_0_af2pred (protein)
# chain: SSSSSPELKRLVEEALRRAEAAKAAGRVREALEILNAAHKKADEADDEELSDELEAKAKELSSSS
# B9: il2ra_site1_1z92_sap_10_mot_d8cfa582855fb05d91e09f57594ab115_0001_1_000000067_0001_37_51_H_._HEEHE_2450_0001_0000100007_0000001_0_0001 (protein)
# chain: SSSSSEAERAFELIREIDEVIREGDEEEAKRLLEELRRLAEERNSPTMKRLLELLEEALEGSSSS
# B10: il2ra_site2_2erj_normal_mot_6bd1339e93f6fdda22195c76da45ec5d_0001_000000136_0001_37_51_H_._ems_3hC_696_0001_0000700021_0000001_0_af2pred_0001_af2pred (protein)
# chain: LEEDILRAFRIAVELLEKFRDDPEIERLVLEASLELTEAIEENDEEKIERVIEKIEEIKEEADSS
# B11: il2ra_site2_3nfp_sap_19_mot_HHH_b1_03376_000000004_0001_41_55_H_._88162e6262ef81793ed720f4f561f318_0001_0001_0000800035_0000001_0_0001_af2pred_0001_1_af2pred_sw … (protein)
# chain: SSDEEQEESEELKELIREALEKNDDEKLRKLIKEAASFALQLNDEELLEFASEARALLAKLRLSS
# B12: il2ra_site1_1z92_normal_mot_922575b2e9738a49cb663a995786872c_0001_af2_000000234_0001_18_32_H_._09c2afe89fb4cbada1505b3a46965288_0001_af2_0001_0000100006_0000001 … (protein)
# chain: GPEQELEELEEELGDPREAIRLLLEELEEESGDPELARQFLKIEIKRLFNVPPEEAERLLREAEK
# B13: il2ra_site1_3nfp_normal_mot_HHH_b1_04931_000000291_0001_38_56_H_._5fa2c1a30f04debedfe40931e4d0b367_0001_af2_0001_0000700055_0000001_0 (protein)
# chain: DVRFLLEAARFAGDELVVEVAEKLEELREEDPDDQEVKELVQKLLQLLAKDPEEAKKLAEELKRR
# B14: il2ra_site1_3nfp_normal_mot_ems_3hC_3_0002_000000237_0001_23_41_H_._971380201c9414114138cf1fdc40c0f4_0001_1_0001_0000300014_0000001_0_af2pred_0001_af2pred (protein)
# chain: SLAEELVEEIEEKGLPPEEIEKLIREILKRIGDPEEAREFFEELMRLAAKNRNEELLEAIKLVLR
# B15: il2ra_site1_3nfp_sap_10_mot_HHH_b2_00770_af2_000000063_0001_1_19_H_._HHH_b2_07788_0001_0000400012_0000001_0_0001 (protein)
# chain: NEEARRLAEAIARGDPRVEELIEELVEELKRKGDPDLRHALKALARMARSFGNPELAEELERLLK
# B16: il2ra_site1_1z92_normal_mot_HHH_b1_07828_af2_000000107_0001_18_34_H_._HHH_b1_02447_af2_0001_0000300012_0000001_0 (protein)
# chain: SSSSDLEEAIEILLQAIRRAIEAGNEKAAERFIEFAKEQIEDSGDPELERILRELEELLRSSSSS
# B17: il2ra_site1_2b5i_normal_mot_HHH_b1_02271_000000068_0001_1_16_H_._HHH_b1_08003_0001_0000900024_0000001_0_af2pred_dldesign_0_af2pred (protein)
# chain: SSSSSDKKAEVERLIEEAERLYKAGKRREALEKLNEAKKLADAADDEELEDKIEELAKKISSSSS
# B18: il2ra_site1_3nfp_sap_13_mot_0eddeacbb14b769e73e254714f31e2f9_0001_af2_000000052_0001_37_51_H_._3685a7fc0315cffcf770f862f50b42b9_0001_1_0001_0000400028_0000001_0 … (protein)
# chain: SDLEEEVRELIELIKEFAEERNSPVAKLYAELLEEAARRAEERNDERSLRYVLRSARLALRSGSS
# B19: il2ra_site1_1z92_sap_18_mot_HHH_b1_00368_000000203_0001_23_39_H_._d7cfadeb27be910639eb6e95e3396c32_0001_af2_0001_0000300014_0000001_0_0001 (protein)
# chain: SSSSDEELEERVKQFAEELVKELGLDEHAREALEKDAEAAVRLGFSERSIKLALERAARRASSSS
# Target: il2ra, P01589
# Sequence (P01589 whole entry): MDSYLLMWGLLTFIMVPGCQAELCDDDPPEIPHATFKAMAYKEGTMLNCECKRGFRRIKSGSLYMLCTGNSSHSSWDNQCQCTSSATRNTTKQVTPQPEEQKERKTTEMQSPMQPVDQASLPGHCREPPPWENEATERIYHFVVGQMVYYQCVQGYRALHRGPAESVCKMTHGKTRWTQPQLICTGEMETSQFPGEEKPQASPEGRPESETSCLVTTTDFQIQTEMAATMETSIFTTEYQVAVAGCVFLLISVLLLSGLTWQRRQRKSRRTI
# Test: yeast display titration
row,Binder,apparent Kd
1,B1,no binding seen
2,B2,no binding seen
3,B3,no binding seen
4,B4,> 1470 nM
5,B5,no binding seen
6,B6,no binding seen
7,B7,no binding seen
8,B8,no binding seen
9,B9,no binding seen
10,B10,no binding seen
11,B11,no binding seen
12,B12,no binding seen
13,B13,no binding seen
14,B14,no binding seen
15,B15,no binding seen
16,B16,no binding seen
17,B17,no binding seen
18,B18,no binding seen
19,B19,no binding seen
